Source: ChEMBL document CHEMBL4513216, “Probing the Open Global Health Chemical Diversity Library for Multistage-Active Starting Points for Next-Generation Antimalarials” (ACS Infect Dis, 2020)
Out of some 69,000 compounds screened, about 8,600 (12%) showed an effect of 50% or more. The list comes from a sample in which strong results are over-represented; it also holds similar structures and randomly drawn compounds.

These molecules were tested on Plasmodium berghei (assay: Screen against P. berghei liver stage (PbLuc), transformed with Luciferase, at 10uM). Conditions: tested at 10 uM.
Type: functional, HepG2

| SMILES | INHIBITION [%] |
| --- | --- |
| CCS(=O)(=O)N1CCC2(CC1)CC1(CCN(CCOC)CC1)C(=O)N2C | 40.8 |
| CCO[C@H]1C[C@@H](O)C12CCN(C(=O)CCN1CCCC1=O)CC2 | 14.5 |
| Cc1ncc(CN2CCC(n3cc(-c4ccc(F)cc4)nn3)CC2)cn1 | 53.8 |
| Cc1cnc(N2CCc3onc(COc4cccnc4)c3C2)nc1 | 32.1 |
| CNS(=O)(=O)c1ccc(CCC(=O)NCc2cccc(OC)c2)cc1 | -74.6 |
| Cc1nc2c(c(=O)[nH]1)CN(C(=O)CC[C@@H]1CCCN3CCCC[C@H]13)C2 | -1.85 |
| O=C(C[C@@H]1COC[C@H]2CN(C3CCCC3)C[C@@H]12)N1CCCCO1 | 57.1 |
| CSCCc1c(-c2ccccc2)ncn1CCNc1cccnc1 | 63.6 |
| COc1ccccc1C(=O)N1CCN(C(=O)CCCc2cn[nH]c2)CC1 | 32 |
| c1cc(CN2CCCC2)cc(-n2ccnc2-c2ccncc2)c1 | 22.7 |
| COCCN(Cc1ccc(F)cc1Cl)C(=O)c1ccncc1 | 21 |
| CC(O)CN1CCN(C(=O)c2cnn(-c3ccccc3Cl)c2)CC1 (stereo not given) | 32 |
| CN(C)c1ncccc1CNC(=O)N1CCCC1c1ccsc1 (stereo not given) | -0.847 |
| CO[C@@H]1CCN(Cc2nccs2)C[C@@H]1Cc1ccccc1 | 62.5 |
| O=C1CC2(CCCCN2C(=O)c2ccncc2)CN1CC1CC1 (stereo not given) | 23.5 |
| O=C(CCc1nnc(-c2ccccc2)o1)N1CCCC1c1ccc[nH]1 (stereo not given) | -14.9 |
| CC(C)CC(=O)N1CCC(c2nnc3n2CCCCC3)CC1 | -16.5 |
| O=C(CCc1ccc(Cl)s1)NCc1nnc2n1CCCCC2 | 5.9 |
| Cc1nsc(C(=O)NCCc2ccccc2)n1 | -67.9 |
| Cc1ccc(CN2CCOC3(CCCN(c4cccc(F)c4)C3)C2)o1 (stereo not given) | 81.2 |
| CC(C)=CCN1CCN(C(=O)c2cc(C(C)C)on2)[C@H]2CS(=O)(=O)C[C@H]21 | 17.7 |
| COCC[C@]1(O)CCN(CC(=O)NCc2ccccn2)C[C@H]1C | 25.4 |
| COCCN1CCN(Cc2ccc(C(C)=O)cc2)[C@H]2CS(=O)(=O)C[C@H]21 | 32.1 |
| Cc1nc(N2CCC3(CCCNC3=O)C2)nc2c1CCCC2 (stereo not given) | 47.5 |
| OCCN(Cc1ccncc1)CC1(c2ccc(Cl)cc2)CC1 | 46.2 |
| Cc1ccn(-c2ccccc2NCc2ncc[nH]2)n1 | 7.9 |
| CN(Cc1cc(C2CC2)[nH]n1)C(=O)C(c1cccnc1)N1CCCC1 (stereo not given) | 68.4 |

| SMILES | INHIBITION [%] |
| --- | --- |
| CC(=O)N1CCCC(c2cccc(-n3ccnc3)n2)C1 (stereo not given) | 36.7 |
| COc1ccc(Br)cc1CN(C)C(C)c1nc(C)no1 (stereo not given) | 4.82 |
| CCCn1nc(C)c(CNS(=O)(=O)NCc2ccccc2)c1C | -8.66 |
| CN(Cc1ccsc1)C(=O)CNC(=O)N1CCc2ccccc2C1 | 54.8 |
| COC(=O)NCC(=O)N1CCCn2nc(CN3CC[C@H](F)C3)cc2C1 | 59.1 |
| O=c1n(Cc2cccc(C(F)(F)F)c2)nc2ncccn12 | -39.3 |
| O=C([C@H]1C[C@H]2OCC[C@H]2N(Cc2ccoc2)C1)N1CCCCO1 | 88.2 |
| Cc1c(Cl)cccc1NC(=O)c1nc[nH]n1 | -1.16 |
| O=C(NCc1cccnc1)[C@@H]1CC[C@@H]2[C@@H](CCN2c2ncccn2)O1 | 96.3 |
| CCc1c(O)nc2nc(N3CCCC3)nn2c1C | 44.1 |
| CCS(=O)(=O)N1CCC2(CN(C(=O)c3cn(C)cn3)C2)C1 | -28.2 |
| O=C1NCCc2c1sc1ccc(C(=O)N3CC[C@H](CO)[C@H](O)C3)cc21 | 12.1 |
| Cn1cc(CN2CCC(F)(F)C3(CCN(c4cnccn4)C3)C2)cn1 (stereo not given) | -31.5 |
| Cn1cnc2c1CCN(CC(O)c1ccc(S(C)(=O)=O)cc1)C2 (stereo not given) | 57.6 |
| CCOCC1CN(C(=O)Cc2ccccn2)Cc2cnn(CC)c21 (stereo not given) | 54.4 |
| O=C(Cn1cc(I)cn1)NCC1CCC1 | 27.5 |
| Cc1nc(N)cc(N2CCCC(COc3cccc(F)c3)C2)n1 (stereo not given) | 73.8 |
| O=C1CC2(CCN(CC3CCOC3)CC2)c2ccccc2N1CC1CC1 (stereo not given) | 9.97 |
| CS(=O)(=O)CCCNC1CCCN(Cc2noc(C3CC3)n2)C1 (stereo not given) | 19.5 |
| C/N=C1\c2cc3cc(OC)ccc3n2CCN1Cc1ccccc1 | 83 |
| O=C(NC1CCCC1)C1CCN(c2cc(-n3ccnc3)ncn2)CC1 | 48 |
| O=C(NCC1CCOCC1)c1cc(-c2cccnc2)c2cnccc2n1 | -4.87 |
| Cn1nc(C(=O)N2CCCCCC2)cc1NC(=O)c1ccccc1 | 26.4 |
| COCC(C)Nc1ccc(-c2nc(Cc3ccc(F)cc3)no2)cn1 (stereo not given) | 49 |
| CCc1nc(C)ncc1C(=O)N1CCN(CC)c2ccccc21 | 47.7 |
| CCNC(=O)[C@@H]1C[C@H](N)CN1c1cc(C(F)(F)F)nc(N2CCCC2)n1 | -122 |
| CCC[C@@H]1CN(Cc2c[nH]nc2-c2ccc(F)cc2)C[C@H]1NS(C)(=O)=O | 27.4 |

| SMILES | INHIBITION [%] |
| --- | --- |
| CC(C)C(=O)N1CCC2(CC1)COCCN2Cc1ccc(F)cc1 | 63.7 |
| CO[C@H]1CCN(C(=O)c2ccc3oc(C)cc3c2)C[C@@]12CCCO2 | 45.6 |
| COCC(=O)N1CCc2nc(-c3cnccn3)nc(O)c2C1 | 47.2 |
| Cc1nn(C)c(C)c1CNCc1cccnc1N1CCOCC1 | 22.5 |
| COc1ccc(-n2ccc(C(=O)NCCN3CCCCCC3)n2)cc1 | 51.1 |
| COc1ccc(N2CCC(N3C[C@H](NC(C)=O)[C@@H](C(C)C)C3)CC2)cc1 | 33 |
| COc1cc(CNCc2c(C(C)C)nn(C)c2N(C)C)ccn1 | 33.3 |
| Cc1ccc(CN[C@@H]2CO[C@H](CNS(=O)(=O)c3ccccc3)[C@H]2O)cc1 | 27.5 |
| COc1ccccc1-c1nc(C(=O)N(C)C)n2ccncc12 | 30.8 |
| CN(Cc1cc(C(C)(C)C)n[nH]1)Cc1c[nH]nc1-c1ccc(F)cc1 | 47.6 |
| CCc1cnc(N2C[C@@H]3C[C@H](C(=O)NC4CCC4)[C@H](C2)O3)nc1 | 5.63 |
| Cc1nc2c(c(NC3CC3)n1)CCN(C(=O)C(C)(C)O)CC2 | 20.5 |
| O=C(c1cnc(-c2ncccn2)s1)N1CCCC1Cn1cccn1 (stereo not given) | -24.3 |
| c1ccc(CCN2CCCC2c2cccc(Nc3nccs3)n2)cc1 (stereo not given) | 69.2 |
| Cc1cnc(N)nc1NCCSCc1[nH]cnc1C | 39.1 |
| CC1CN(CC(=O)NCc2ccccn2)CCN1Cc1nccn1C (stereo not given) | -20.19 |
| CCNC(=O)c1cnc(Sc2nccn2C)c(Cl)c1 | 62.8 |
| O=C(NC[C@]12COC[C@H]1CN(CC1CCOCC1)C2)c1ccccc1 | 30.3 |
| Fc1ccc(CN2CCC(c3noc(-c4cnccn4)n3)CC2)cc1F | 18.3 |
| O=C(c1ccsc1)N1CCO[C@@H]2CN(Cc3nccs3)C[C@@H]2C1 | 42.1 |
| CCc1oc(C(=O)NC(C)Cc2cnccn2)cc1CN1CCCC1 (stereo not given) | 30 |
| O=C(NCC1CCCOC1)c1ccc(-c2ccccc2)[nH]c1=O (stereo not given) | -29.1 |
| COc1ccc(S(=O)(=O)NCC(O)c2sccc2C)cc1C (stereo not given) | 6.34 |
| CN(CC(=O)N(C)C(c1ccc(Cl)cc1)c1cccnc1)C1CC1 (stereo not given) | 3.19 |
| COc1cc(C(C)=O)ccc1OCC(=O)c1cccn1C | 41.3 |
| CC(=O)c1cccc(NC(=O)N(CCO)C2CCc3ccccc32)c1 (stereo not given) | 24.8 |
| CSc1ccc(-c2nc(CN3CCC(NC(C)=O)C3)c(C)o2)cc1 (stereo not given) | 66.8 |

| SMILES | INHIBITION [%] |
| --- | --- |
| COc1cnc(N2C[C@@H](CN3CCOCC3)[C@@H](CO)C2)nc1 | -35 |
| O=C(COc1ccc(-n2cccn2)nn1)N1CCCC1 | -66.4 |
| CN(Cc1ccsc1)C(=O)CN1CCCC(Cn2cncn2)C1 (stereo not given) | 17.5 |
| Cc1n[nH]cc1C(=O)N1CCCC(c2cccc(-n3ccnc3)n2)C1 (stereo not given) | -13.7 |
| Cc1cnn(CC2CN(Cc3csc(C(C)C)n3)CCO2)c1 (stereo not given) | 9.64 |
| CCN1CCCC(CNC(=O)CCc2ccc(OC)c(F)c2)C1 (stereo not given) | 11.5 |
| CSCCCNC(=O)c1coc(Cn2cnc3ccccc32)n1 | 25.1 |
| CN(C)C(=O)N[C@@H]1CN(S(C)(=O)=O)[C@@H]2CCCO[C@@H]21 | 60 |
| CCn1nc(C)c2ncnc(NCCn3cccn3)c21 | -15 |
| CN(Cc1cnn(C)c1)C(=O)c1cc(C(F)(F)F)n(C)n1 | 36.6 |
| O=C(NCC1CC[C@@]2(CNCCOC2)O1)c1cnccn1 (stereo not given in full) | 5.36 |
| CC(C)NC(=O)C1CCc2nnc(CNC(=O)c3cccnc3)n21 (stereo not given) | -57.8 |
| c1ccc(CN2CCc3ncnc(-c4ccoc4)c3CC2)nc1 | 12.4 |
| CC(C(=O)NCc1ccc(N2CCNC(=O)C2)cc1)n1cncn1 (stereo not given) | 27.1 |
| CNC(=O)[C@@H]1C[C@H]2CN(Cc3ccco3)C[C@H]2N1C | -5.1 |
| Cn1nc(CNC(=O)CC#N)c2c1CN(CC1CC1)CC2 | 16.9 |
| N#Cc1c(CN2CCCC2Cn2cncn2)cn2ccccc12 (stereo not given) | -36 |
| O=C(N[C@@H]1CN(Cc2cccs2)[C@@H]2COC[C@@H]21)C1CCC1 | -0.804 |
| Cc1ccc(-c2ccnc(N3CCC4(CCO4)CC3)n2)c(C)n1 | 36.5 |
| Cc1ccc(CN2C[C@H](N(C)Cc3cncnc3)[C@H]3OCCC[C@H]32)o1 | -3.77 |
| COc1ccc2c(c1)CCN(CCC(=O)NC1CCCCC1)CC2 | 6.8 |
| COc1ccccc1C1(CNCc2cccc(O)c2)CCOCC1 | 51.3 |
| COC[C@@H]1CCC[C@@]12CN(C(=O)C1CCOCC1)CCO2 | 33.1 |
| O=C(NCC(F)(F)F)c1ccc(-n2cccn2)nn1 | -27.8 |
